High-throughput results (PubChem BioAssay)
FMDV antiviral – High Throughput Screening for Foot and Mouth Disease Virus Antivirals | FMDV antiviral cell-based qHTS | 410,000 tested, 1.2% active | Potency, µM (series often up to 57.9 µM), without a hit: at the top dose activity change, negative = inhibition, hits mostly inhibitors; calls by dose curve; tested in HEK293T cells; note: read-out not given here; potency is the fitted concentration of half-maximal effect; % is set by controls: 0 for no effect and ±100 for the full control effect; nearly all actives have a fitted effect of over 45% in size
HCV inhibitor – qHTS Assay for Inhibitors of Hepatitis C Virus (HCV) | Huh7.5.1 HCVcc-Cre infection, luciferase reporter, 44 h | Potency, µM (titrated, usually from 41.8 µM), for inactives: at the highest dose activity change, negative = inhibition, most hits filed as inhibitors | AID 651820, 2012 | 340,000 tested, 3.4% active; active = well fitted inhibition curve with a large enough effect; inconclusive = small, poorly fitted or top-dose-only effect, or another doubt; inactive = no such curve, though single readings can be large or run the other way; note: potency is the fitted concentration of half-maximal effect; % is set by controls: 0 for no effect and ±100 for the full control effect
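HCVcc-Cre virus at an moi near 0.5 was added right after compound to cells cultured 4 h from seeding (1,000 cells/well). Luciferase activity was determined 44 h later, 15 min after substrate addition at RT.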
Lassa entry inh – qHTS for Inhibitors of binding or entry into cells for Lassa Virus; 300,000 tested, 1.2% active; Potency, µM (top dose mostly 37.9 µM), for the others: top-dose activity change, negative = inhibition, usual class: inhibitors; AID 540256, 2011; Lassa virus pseudotype entry inhibition, cell reporter; calls by dose curve; tested in HEK293 cells; note: potency is the fitted concentration of half-maximal effect; % is set by controls: 0 for no effect and ±100 for the full control effect; nearly all actives have a fitted effect of over 50% in size
HCMV antiviral – qHTS Assay for inhibitors of the human cytomegalovirus (HCMV); HFF cells, HCMV-luciferase reporter, 72 h; active compounds read low; activity change, negative = inhibition, % at 57.5 µM; 410,000 tested, 4.5% active; in the data active = activity change below about -60%; inconclusive = no clear call, values can overlap the other calls; inactive = above about -39%; note: % is set by controls: 0 for no effect and ±100 for the full control effect
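Steps: HFFs plated, 16 h 37C; compounds added; HCMV-luciferase added to MOI 1 PFU/cell; 72 h 37C; OneGlo reagent, 5 min room temperature; luminescence read, normalized to controls.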
SARS PLP yeast – qHTS of Yeast-based Assay for SARS-CoV PLP. S. cerevisiae expressing SARS-CoV PLpro, growth rescue. 330,000 tested, 0.19% active. Potency, µM (top dose mostly 32.9 µM), inactives show at the top dose activity, positive = growth rescue, hits mostly activators; calls by dose curve; note: potency is the fitted concentration of half-maximal effect; 0% is about no effect; nearly all actives have a fitted effect of over 55% in size
MARV entry inh – qHTS for inhibitors of binding or entry into cells for Marburg Virus; Marburg virus pseudotyped entry inhibition, cell reporter; Potency, µM (doses to about 37.8 µM), for inactives: at the top dose activity change, negative = inhibition, actives largely listed as inhibitors; 300,000 tested, 1.8% active; calls by dose curve; tested in HEK293 cells; note: potency is the fitted concentration of half-maximal effect; % is set by controls: 0 for no effect and ±100 for the full control effect
The depositor's hits bear a star; ? = inconclusive; . = not tested or not shown; + = active, no number; [ ] = dose if it differs, or a comment. The list is not random: actives were taken first. Their share in the collection is about 8%.

SMILES | FMDV antiviral | HCV inhibitor | Lassa entry inh | HCMV antiviral | SARS PLP yeast | MARV entry inh
O=C(NC(=S)Nc1ccc(CN2CCOCC2)cc1)c1cc2ccccc2o1 | 8.8% | -8.7% | . | -70.2* | 0.1% | .
Cc1ccc(Cn2c(SCc3ccc(C(=O)O)cc3)nc3cccnc32)cc1 | -9.0% | . | . | 18.7 | . | -18.0%[46.1 µM]
Cc1ccc(-c2nnc(N3CCN(C(=O)CN4C(=O)c5ccccc5C4=O)CC3)c3ccccc23)cc1 | -16.1% | -2.8% | 2.5% | -12.6 | . | 4.1%
O=C(Cn1c(-c2ccccc2)c[n+]2ccsc12)c1ccc(Br)cc1 | -11.9% | -5.3% | -1.0% | -74.5* | -0.5% | -26.5%[46.1 µM]
CC1CCN(CC(C)OC(=O)c2ccc3c(c2)OCCO3)CC1 (stereo not given) | 30.3% | 1.0% | . | -3.0 | -6.4% | .
Cn1nnc(NC(=O)c2ccc3ccccc3c2)n1 | 35.0% | -21.6% | 10.1% | 33.8 | 2.3% | ?
CC(C)Oc1ccc(-c2cc(C(=O)NCCN3CCOCC3)c3ccccc3n2)cc1 | 11.4% | 10µM* | -11.1% | 94.6 | -9.4% | -4.6%
CCOC(=O)C1=CCN(S(=O)(=O)c2ccccc2Cl)C1c1ccc(Cl)c(Cl)c1 (stereo not given) | ? | . | . | -17.9 | . | .
COc1ccc(C2=Nn3c([n+](C)c4ccccc43)SC2)cc1 | ? | 2.24µM* | . | -81.4* | 1.6% | .
CC(C)c1ccc(NC(=O)CN2C(=O)COc3ccc(S(=O)(=O)N4CCCCC4)cc32)cc1 | 24.2% | . | -0.9%[46.1 µM] | ? | . | .
Cc1cc(C)c(C(=O)N2CCCC(N3CCN(c4cccc(C(F)(F)F)c4)CC3)C2)o1 (stereo not given) | ? | 11.2µM* | . | -16.7 | -2.9% | .
COCCNCCOc1ccc(C)cc1[N+](=O)[O-] | -8.5% | -1.8% | -0.1%[46.1 µM] | -25.8 | 5.2% | -13.5%[46.1 µM]
O=C(Nc1cccc(-c2cccc(Cl)c2)c1)C1CCN(CC2CCOC2)CC1 (stereo not given) | 27.7% | 10µM* | . | ? | -2.0% | .
CCC(=O)N1CCc2cc(S(=O)(=O)NC(C(=O)NCCc3ccc(OC)c(OC)c3)C(C)C)ccc21 (stereo not given) | 0.4% | . | 3.6%[46.1 µM] | -29.3 | . | 3.5%[46.1 µM]
c1ccc(-c2cc3nc(NCC4CC4)nc(NCC4CCCCC4)c3s2)cc1 | ? | . | . | -91.9* | . | .
Cc1cccc(-n2c(/C=C\c3cccc(Br)c3)nc3ccccc3c2=O)c1 | ? | . | 12.0%[46.1 µM] | -32.0 | . | .
O=C(CNc1cccc(C(F)(F)F)c1)Nc1cccc(S(=O)(=O)N2CCCC2)c1 | -20.9% | 11.2µM* | . | ? | 7.1% | .
COc1ccccc1-c1ccc(C(=O)NCCN2CCOCC2)c(N2CCN(c3ccccc3F)CC2)n1 | 1.6% | . | . | . | . | .
Cc1ccc(NC2=C(N3CCOCC3)C(=O)c3ccccc3C2=O)cc1 | . | ? | ? | 3.9 | -20.4% | ?
CCc1ccc(-n2cc(-c3ccc(F)cc3)[n+]3c2SCCC3)cc1 | -12.9% | ? | ? | -87.3* | -5.1% | ?
CCOc1ccc(OCC)c(NS(=O)(=O)c2c(C(=O)N3CCC(C)CC3)c(C)n(C)c2C)c1 | 42.7% | . | -9.6%[46.1 µM] | 10.4 | . | .
Cc1nnsc1C(=O)N1CCCC(N2CCN(c3cccc(C(F)(F)F)c3)CC2)C1 (stereo not given) | -4.6% | -14.2% | . | -61.3* | -1.9% | .
COc1cc(CN2CCOc3ccc(CN4CCC(O)(c5cccnc5)CC4)cc3C2)ccc1F | 0.9% | . | . | . | . | .
NC(=O)C1CCN(CCC(=O)Nc2ccc3c(c2)CCC3)CC1 | 4.3% | -1.0% | -4.6% | -4.1 | -19.0% | -4.0%
COc1ccc(CNc2cc(C)nc3ncnn23)c(OC)c1 | ? | ? | -18.7% | -81.4* | 6.9% | ?
SMILES | FMDV antiviral | HCV inhibitor | Lassa entry inh | HCMV antiviral | SARS PLP yeast | MARV entry inh
CC(C)COP(=O)(OCC(C)C)C(O)c1ccc(F)cc1 (stereo not given) | 48.7% | 14.7% | 3.2% | -99.7* | -10.8% | -4.7%
COc1ccc(C(=O)OCc2cc(=O)n3nc(-c4cccs4)sc3n2)cc1 | -10.8% | . | 3.4%[46.1 µM] | 11.3 | . | .
CCOC(=O)c1ccc(NC(=O)CSc2cn(CC(=O)N3CCCC3)c3ccccc23)cc1 | -11.8% | . | 1.2%[46.1 µM] | 51.5 | . | .
O=C(c1cc(-c2cccs2)on1)N1CCN(C(c2ccccc2)c2ccccc2)CC1 | -21.0% | 2.82µM* | ? | ? | 3.4% | ?
CC(=O)C1C(N2CC2)CC2C3CC=C4CC(O)CCC4(C)C3CCC21C (stereo not given) | -15.7% | 11.2µM* | ? | -75.7* | . | ?
C=CCn1cc(/C=C/c2cc[n+](C)cc2)c2ccccc21 | ? | ? | . | -95.8* | 0.6% | .
O=C(/C=C/c1ccc(S(=O)(=O)N2CCOCC2)cc1)Nc1ccc(F)c(F)c1F | ? | ? | ? | -38.1 | 3.2% | -34.0%
COc1ccc(Cl)cc1NC(=O)CN(c1cccc(C)c1C)S(=O)(=O)c1ccccc1 | -15.6% | . | 3.4%[46.1 µM] | -62.4* | . | -24.1%[46.1 µM]
CC(C)c1ccc(/C=C2\C(=O)N(CCN3CCOCC3)C(=S)N2C)cc1 | ? | 10µM* | ? | -66.4* | -0.1% | ?
COc1ccccc1N(CC(=O)NCCSCc1cccc(C)c1)S(=O)(=O)c1ccccc1 | ? | 12.6µM* | ? | -36.9 | -1.1% | ?
CCCOc1ccc(F)cc1-c1cc(C(=O)Nc2ccc(C)c(NS(C)(=O)=O)c2)[nH]n1 | 35.5µM* | . | . | -32.0 | . | .
O=C(Nc1ccc(F)cc1F)c1csc(-c2ccccc2)n1 | 35.4% | ? | 5.8% | 36.3 | -1.2% | 29.4%[46.1 µM]
O=C(O)c1ccc(N=Nc2c(O)[nH]c3ccccc23)cc1 | ? | 0.3% | 5.01µM* | 14.8 | -0.3% | 1.78µM*
COc1ccccc1C(=O)N(Cc1nc(-c2cccc(C)c2)no1)C(C)C | -25.2% | . | ? | -11.7 | . | ?
Cc1ccccc1NC(=S)N=Nc1c(O)n(C)c2ccc(S(=O)(=O)N3CCOCC3)cc12 | ? | ? | ? | ? | 4.3% | ?
Fc1ccccc1-c1nc(NCCCN2CCOCC2)c2ccccc2n1 | -14.3% | 9.7% | ? | -21.5 | 23.9% | ?
CCOc1ccc(C(=O)c2cn(CC(=O)Nc3ccc(F)cc3)c3cc4c(cc3c2=O)OCCO4)cc1 | -5.9% | . | -0.5%[46.1 µM] | -1.2 | . | -5.3%[46.1 µM]
CC(C)(C)NC(=O)c1ccc2c(c1)N(CC(=O)N1CCCCC1)C(=O)C(C)(C)O2 | 0.4% | 16.5% | 4.5% | -9.4 | 4.8% | 7.9%[46.1 µM]
Cc1cccc(N(Cc2ccccc2)C(=O)CCl)c1 | 12.6µM* | 3.98µM* | -13.5% | -115.9* | -0.7% | ?
COc1ccc(N2CCN(c3ccc(N4C(=O)CC(C)C4=O)cc3[N+](=O)[O-])CC2)cc1 (stereo not given) | ? | -16.9% | . | -89.9* | -5.0% | .
CCOc1ccc(OCc2ccc(C(=O)N3N=C(C(F)F)CC3(O)C(F)F)o2)cc1 (stereo not given) | -31.0% | -10.1% | -0.8% | 49.9 | 4.3% | -6.6%
COc1ccccc1-c1c(-c2ccc(O)cc2O)n[nH]c1C(F)(F)F | 15.8µM* | ? | . | + | 1.0% | .
C/C(=N\NC(=O)c1nnn(-c2nonc2N)c1CN(C)c1ccccc1)c1ccc(O)cc1 | -9.8% | -0.5% | . | -60.5* | -1.3% | .
